Source: PubChem BioAssay
Shown are actives, neighbours in structure and some others; about 32% of the full set was active somewhere.
CYP2C9 inh: blockers of cytochrome P450 2C9 activity – biochemical, luminescence, ADME assay, primary screen; P11712; 96,000 tested, 20% active; CYP2C9 Supersomes, luciferin-H conversion; inhibition, % at 5 µM;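 active means blocking of liver enzyme CYP2C9 beyond about 50% at 5 µM, limit read from the data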
CYP2C9 act: human CYP2C9 activators, primary screen, biochemical, luminescence. Cytochrome P450 2C9 (Homo sapiens), P11712. recombinant CYP2C9, luciferin-H conversion; hits give high values; factor 1 = untreated enzyme, 0 = blocked. activation factor at 5 µM. 96,000 tested, 1.4% active. AID 1024, 2008;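 active means activation factor of 2 or more for CYP2C9 at a 5 µM dose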;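 further: 0 = sulfaphenazole-blocked wells and 1 = vehicle-only wells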
CYP2C19 activ: human CYP2C19 activators, primary screen, biochemical, luminescence; Cytochrome P450 2C19 (Homo sapiens), P33261; recombinant CYP2C19, luciferin-H EGE luminescence; hits give high values; 0 = fully inhibited enzyme, 1 = untreated enzyme; activation factor at 5 µM; 96,000 tested, under 10 active; AID 1025, 2008;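 active means activation factor of at least 2 at 5 µM in the primary screen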;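 further: 0 = wells with 2.5 mM tranylcypromine and 1 = vehicle-only wells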
Target sequence (P33261 whole entry, looked up): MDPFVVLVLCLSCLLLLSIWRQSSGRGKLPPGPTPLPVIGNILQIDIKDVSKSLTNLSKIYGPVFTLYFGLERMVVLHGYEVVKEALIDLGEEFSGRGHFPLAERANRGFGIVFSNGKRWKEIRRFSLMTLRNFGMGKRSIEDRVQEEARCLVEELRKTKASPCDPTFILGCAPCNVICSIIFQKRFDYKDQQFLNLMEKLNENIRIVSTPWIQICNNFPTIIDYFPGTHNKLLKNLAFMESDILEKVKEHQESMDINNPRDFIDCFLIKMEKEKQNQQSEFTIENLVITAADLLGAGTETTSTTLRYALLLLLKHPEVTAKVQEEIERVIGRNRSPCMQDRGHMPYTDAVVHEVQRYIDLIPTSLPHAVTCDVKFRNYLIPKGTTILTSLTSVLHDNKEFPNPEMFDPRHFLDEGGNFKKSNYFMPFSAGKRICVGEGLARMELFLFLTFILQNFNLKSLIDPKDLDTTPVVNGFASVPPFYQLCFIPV
PostGolgi ctrl: growth inhibition of yeast control strain, primary screen, counter-screen for post-Golgi transport modulator project. efflux-deficient yeast background strain, growth absorbance A615, 16 h. inhibition, % at 10 µM. 98,000 tested, 5% active. AID 738, 2007
PostGolgi yeast: phenotypic screen on post-Golgi transport, primary screen. 98,000 tested, 0.9% active. inhibition, % at 10 µM. post-Golgi transport phenotypic cell assay;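 further: yeast cells grown in 1536-well plates; yeast grown about 18 h at 30C before absorbance read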
CYP2C19 inh: blockers of cytochrome P450 2C19 activity – biochemical, luminescence, ADME assay, primary screen | CYP2C19 Supersomes, luciferin-H EGE luminescence, 30 min | 96,000 tested, 21% active | AID 778, 2007 | inhibition, % at 5 µM | P33261;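 active means CYP2C19 inhibition above a set limit at 5 µM in the primary screen, cut at about 50% in these data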;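 further: plate controls were negative control wells for no effect and 2.5 mM tranylcypromine positive control for full effect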
An asterisk follows results filed as active; nt = not tested or not shown. Unless noted, no stated cut-off is given here; in the data, active means inhibition above about 30%; inactive means the rest.

SMILES	CYP2C9 inh	CYP2C9 act	CYP2C19 activ	PostGolgi ctrl	PostGolgi yeast	CYP2C19 inh
COc1ccc(Cl)cc1-c1nc(-c2ccncc2)no1	38	0.6	0.2	3	6	79*
COC(=O)c1ccc(NC(=O)NS(=O)(=O)c2ccc(C)cc2)cc1	-13	1.1	1.1	-3	18	-6
O=C(CSc1nnnn1C1CCCC1)c1ccc2c(c1)OCCO2	27	0.7	0.8	7	0	23
OC(CN1CCN(c2ccccc2)CC1)c1c[nH]c2ccccc12 (stereo not drawn)	5	1	0.4	-2	1	57*
Clc1ccc(-c2nnc(-c3ccccc3Cl)o2)cc1	-9	1.1	1.1	-2	2	-13
COC(=O)c1cc2c(=O)n3ccccc3nc2n(C)c1=N	-24	1.2	1.1	nt	nt	-6
O=C(COc1ccc(Cl)cc1Cl)NC(=O)N1CCCCC1	4	1	0.7	1	2	28
Cc1ccc(N2C(=O)C3C(C2=O)C2C=CC3C23CC3)cc1 (stereo not drawn)	-16	1.2	0.7	10	8	28
O=C(c1ccc2c(=O)n(Cc3ccco3)c(=S)[nH]c2c1)N1CCN(Cc2ccccc2)CC1	70*	0.3	0.4	-3	-4	57*
COCCNC(=O)c1cc(-c2ccccc2OC)on1	-158	2.6*	0.8	3	-3	24
CCn1c(SCC(=O)N2CCN(S(=O)(=O)c3ccccc3)CC2)nnc1-c1cccs1	-5	1	1	-5	11	1
O=C1NCC(CN(c2ccccc2)c2ccccc2)O1 (stereo not drawn)	30	0.7	0.7	9	18	30
CCOc1ccccc1-c1nc(-c2cc3ccc(C)cc3[nH]c2=O)no1	nt	nt	nt	31*	-8	nt
CC1(C)C(C=C(Cl)Cl)C1C(=O)N1CCN(c2ccccc2)CC1 (stereo not drawn)	26	0.7	0.5	70*	3	46
Cc1ccccc1NC1C=CS(=O)(=O)C1 (stereo not drawn)	5	0.9	0.9	0	3	9
COCCCNC(=O)CCN1C(=O)COc2ccccc21	-12	1.1	1	4	-2	0
N#CC1=C(N)Oc2n[nH]c(-c3ccc(F)cc3)c2C1c1ccncc1 (stereo not drawn)	69*	0.3	0.6	-1	1	41
O=S(=O)(Cc1ccccc1)/C1=C(\N2CCOCC2)CCCCCC1	19	0.8	0.6	40*	9	40
O=C(c1ccccc1-c1nc(-c2ccc(Cl)cc2)no1)N1CCCC1	78*	0.2	0.6	7	-2	43
COc1ccc(C(CCc2ccc(C)o2)NC(=O)Nc2ccc(OC)cc2OC)cc1 (stereo not drawn)	-7	1.1	1.1	4	13	-12
O=c1c(-c2ccccc2)[n+]([O-])c2ccccc2n1O	-3	1	1.2	-12	0	-17
CC1CCN(c2c([N+](=O)[O-])nn(-c3ccc4c(c3)OCCO4)[n+]2[O-])CC1	39	0.6	0.8	0	2	19
O=C(COc1ccc(Cl)cc1)NCc1nnc(SCC(=O)NC2CCCCC2)o1	14	0.9	0.8	5	5	16
CCCC(C)NC(=O)c1nc(-c2ccccc2)n(-c2ccccc2)n1 (stereo not drawn)	86*	0.1	0.7	6	-6	33
O=C(Nc1ccc2c(c1)C(=O)N(CC1CCCO1)C2=O)c1cccc(Br)c1 (stereo not drawn)	26	0.7	0.8	15	0	17
CCOC(=O)Cn1c(=O)c2c(nc(N3CCCCC3)n2C)n(C)c1=O	55*	0.5	0.9	-4	2	12
CCc1nc(SCC(=O)NCc2ccco2)c2c3c(sc2n1)CCCC3	86*	0.1	0.4	11	-6	63*
Cc1ccc(C)c(NC(=O)c2ccccc2O)c1	51*	0.5	0.7	10	11	33
CCOC(=O)c1cnc(SCCc2ccccc2)nc1N	4	1	0.6	23	-6	38
COc1ccc(C(c2c(O)ccc3ccccc23)N2CCOCC2)c(OC)c1 (stereo not drawn)	93*	0.1	0.1	13	2	87*
